FMDV inh = foot and mouth disease virus antiviral activity; FMDV antiviral cell-based qHTS; Potency, µM (highest dose often 57.9 µM), most hits filed as inhibitors; 410,000 compounds, 1.2% hits; calls by dose curve; tested in HEK293T cells; also: read-out not given here; nearly all actives have a fitted effect of over 45% in size
RE007 growth inh = less growth of the S. pombe RE007 Vpr strain; S. pombe RE007 Vpr strain, BacTiter-Glo ATP luminescence, 24 h; Potency, µM (series often up to 92.2 µM), most hits filed as inhibitors; 360,000 compounds, 0.21% hits; active = well fitted falling curve with a large enough effect; inconclusive = small, poorly fitted or top-dose-only effect; inactive = no such curve, though single readings can be large or run the other way; also: nearly all actives have a fitted effect of over 50% in size
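Fission yeast RE007 carrying one integrated HIV-1 vpr copy, seeded at OD 0.01 in PMG+AL medium with 23 nL pinned compound. Grown 24 h at 30 degrees; viability read by BacTiter-Glo luminescence after 5 min.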
TbPYK inhibitor = inhibitors of Trypanosoma brucei pyruvate kinase; Potency, µM (doses to about 76.8 µM), actives largely listed as inhibitors; 410,000 compounds, 0.12% hits; TbPYK enzyme, Kinase-Glo Plus ATP luminescence, 45 min; Q57TT1; also: nearly all actives have a fitted effect of over 50% in size
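T. brucei PYK with substrate was exposed to pin-transferred compounds across a concentration series, then started with 130 uM ADP (final). After 45 min at room temperature, Kinase-Glo Plus luminescence was read, normalized and curve-fitted.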
Sm TGR inh = S. mansoni TGR enzyme inhibition; Q962Y6; purified TGR, DTNB reduction, TNB absorbance 405 nm; Potency, µM (doses to about 114 µM), actives largely listed as inhibitors; 360,000 compounds, 3% hits; AID 485364; also: nearly all actives have a fitted effect of over 60% in size
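TGR 20 nM + NADPH 100 uM (dispensed conc.), cpd preinc 15 min RT; start with NADPH (500 uM addition) then DTNB (15 mM addition). Kinetic TNB absorbance, 405 nm filter. Four-parameter Hill fit across titration.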
Large screens that a line does not name were inactive. Most compounds without a hit are left out; they make up all but 3.7% or so of the library. Unless noted, calls follow the shape of the dose curve; as a rule, active = well fitted curve in the direction sought with a large enough effect; inconclusive = small, poorly fitted or top-dose-only effect, or another doubt; inactive = no such curve, though single readings can be large; an effect the other way counts as inactive or inconclusive.

O=C(OCc1nc2ccc(Cl)cc2n1CCO)c1ccccc1	FMDV inh inconclusive, Sm TGR inh 17.8µM
O=C(c1ccccc1F)N1c2nc(-c3ccco3)nn2C2(CCCCC2)[C@@H]2CCCC[C@@H]21	FMDV inh inconclusive, Sm TGR inh 10µM (no result: RE007 growth inh)
CC(C)c1nnc(NC(=O)c2nc(S(=O)(=O)Cc3ccccc3F)ncc2Cl)s1	FMDV inh 28.2µM, Sm TGR inh 31.6µM
COc1ccc2c(c1)-c1nc(-n3ncc(C(=O)N(C)CC4CCCN(C)C4)c3C)ncc1CC2 (centres undefined)	none (no result: RE007 growth inh, TbPYK inhibitor, Sm TGR inh)
O=C(CCSc1nc(-c2ccco2)cc(C(F)(F)F)n1)N1CCN(c2ccccn2)CC1	FMDV inh inconclusive, Sm TGR inh inconclusive
CCC(Sc1nc2nccnc2c(=O)n1Cc1ccc(Cl)cc1)C(=O)NC1CCCCC1 (centres undefined)	none (no result: RE007 growth inh)
CC(=O)OC1CCC2(C)C(=CCC3C2CCC2(C)C3CC3OC4(CCC(C)CN4)C(C)C32)C1 (centres undefined)	none
CC(=O)Oc1ccc2c(c1)CCC1C2CC[C@@]2(C)C1CC(OC(C)=O)C2OC(C)=O (some centres undefined)	none (no result: RE007 growth inh, TbPYK inhibitor, Sm TGR inh)
CCC1(C)Cc2nc3[nH]c(=S)n(-c4ccc(C)cc4)c(=O)c3cc2CO1 (centres undefined)	Sm TGR inh 6.3µM
COc1ccc(-n2c(CNC(=O)c3ccc(OC)cc3OC)nnc2SC)cc1	none (no result: RE007 growth inh, TbPYK inhibitor, Sm TGR inh)
COc1ccc(C)cc1NC1=C(Cl)C(=O)N(C2CCCCC2)C1=O	Sm TGR inh 45µM
CCOC(=O)c1cc(-c2ccc(F)cc2)n(CCC(=O)NC2CCCCC2)c1C	none (no result: RE007 growth inh)
COc1ccc2c(c1)NC(C)(C)C=C2C	Sm TGR inh 40µM
CCc1ccccc1NC(=O)CCS(=O)(=O)c1ccc(OC)cc1	Sm TGR inh 14.1µM
CCC(=O)c1ccc2c(c1)N(CCCN1CCN(CCO)CC1)c1ccccc1S2	none (no result: FMDV inh, RE007 growth inh, Sm TGR inh)
COc1ccc(Cn2c(=O)[nH]c3cc(C(=O)N4CCN(c5ccccc5)CC4)ccc3c2=O)cc1	none
COc1ccc2c(c1)C(=O)/C(=C/C=C/c1ccccc1)CC2	Sm TGR inh 45µM
CCC(C)n1c(=O)c2sccc2n2c(CCCC(=O)NCc3ccccc3Cl)nnc12 (centres undefined)	none (no result: RE007 growth inh)
COCC1CCCN(Cc2ccc3c(c2)CN(C(=O)c2ccc(-c4ccc(C)o4)cc2)CCO3)C1 (centres undefined)	none (no result: RE007 growth inh, TbPYK inhibitor, Sm TGR inh)
Cc1cnc(CNc2ncnc3ccc(-c4c(C)noc4C)cc23)cn1	none (no result: RE007 growth inh, TbPYK inhibitor, Sm TGR inh)
CCN(CC(=O)Nc1cc(Cl)ccc1C)c1ncnc2sc(C)c(C)c12	none
CCOC(=O)c1ccc(NC(=S)NC(=O)c2cncc(Br)c2)cc1	Sm TGR inh inconclusive
COCCN(Cc1ccco1)C(=O)c1cc2c(=O)[nH]c3ccc(C)cc3c2s1	none (no result: RE007 growth inh)
CCOc1ccc(NC(=O)C(C)Sc2nc3ncccc3o2)cc1 (centres undefined)	none (no result: RE007 growth inh)
Cc1ccccc1NC1c2ccccc2C(=O)N1Cc1ccco1 (centres undefined)	Sm TGR inh 20µM
CC(NC(=O)Cc1ccccc1)C(=O)O (centres undefined)	Sm TGR inh 50.1µM
COc1ccccc1/C=C/c1nc(C#N)c(NC2CCCCC2)o1	none (no result: RE007 growth inh)
C=C1C2C[C@H](O)C(C)(C)[C@@]2(O)[C@H](O)C[C@]23C[C@@](C)(O)[C@H](CC[C@H]12)[C@H]3OC(C)=O (some centres undefined)	none
Cc1c(CC(=O)N2CCCCC2)c(=O)oc2c(C)c3occ(C(C)(C)C)c3cc12	none (no result: RE007 growth inh)
CCOc1ccc(N2C(=O)C(C)CNC2=S)cc1 (centres undefined)	none (no result: Sm TGR inh)
Cn1cnc(C(=O)N2CCN(c3ccccc3)CC2)c1C(=O)N1CCN(c2ccccc2)CC1	Sm TGR inh 20µM
CCCC(=O)Nc1c2c(nn1-c1ccccc1)CSC2	none
O=C(O)c1cc(=O)c2c3nc4ccccc4oc-3cc(=O)c2[nH]1	none (no result: FMDV inh, RE007 growth inh, Sm TGR inh)
COc1ccc(C(=O)/C=C/C(=O)N(CC(=O)NC2CCCCC2)Cc2ccccc2)c(O)c1	FMDV inh 8.91µM, Sm TGR inh 1.41µM
CC1COCC(C)N1C1=C(Cl)C(=O)c2ccccc2C1=O (centres undefined)	FMDV inh 39.8µM, RE007 growth inh 39.8µM, TbPYK inhibitor 22.4µM (no result: Sm TGR inh)
CCOC(=O)CNC(=O)Cn1nc(N2CCN(c3ccccc3)CC2)ccc1=O	none (no result: RE007 growth inh)
CCOC(=O)/C=C1\CN(Cc2cc(OC)c(OC)c(OC)c2)S(=O)(=O)c2ccc(C(F)(F)F)cc21	FMDV inh inconclusive, Sm TGR inh 28.2µM
CCOc1cc2sc(N3CCC(C(=O)Nc4ccc(CC)cc4)CC3)nc2cc1Br	none (no result: RE007 growth inh)
COc1ccccc1CNc1nc(-c2cccc(C#N)c2)nc2ccccc12	none (no result: RE007 growth inh, TbPYK inhibitor, Sm TGR inh)
COc1ccc(C(=O)NCCc2csc(-c3ccc(Cl)cc3)n2)c(OC)c1	FMDV inh inconclusive (no result: RE007 growth inh)
c1ccc(COc2cccc(CNCc3cccnc3)c2)cc1	none (no result: Sm TGR inh)
c1cc(C(c2nnnn2C2CCCC2)N2CCOCC2)ccn1 (centres undefined)	Sm TGR inh 28µM (no result: FMDV inh)
O=C(c1ccc(F)cc1)N1CCN(CCc2ccncc2)CC1	Sm TGR inh 40µM (no result: RE007 growth inh)
COc1cc(NC(=S)NC2CC2)c(OC)cc1Cl	Sm TGR inh 40µM
COCCn1c(C)cc(C(=O)CN2C(=O)NC3(CCCCCC3)C2=O)c1C	none
Cc1ccc(Cl)cc1NC(=O)CCc1c(C)nc2c3cccnc3nn2c1C	none (no result: RE007 growth inh)
CCOc1ccc(-c2nc(CSCC(=O)N3CCN(C(=O)c4ccco4)CC3)c(C)o2)cc1	Sm TGR inh 89.1µM
Cc1c(Cl)cccc1-c1ccc(CNc2ccc3[nH]c(=O)[nH]c3c2)o1	none (no result: RE007 growth inh)
Cc1c(/C=N/NC(=O)c2ccccc2O)c2ccccn2c1C(=O)c1ccc(F)cc1	FMDV inh 25µM
COc1ccc(CCNc2cc(N3CCN(C(=O)c4ccccc4F)CC3)ccc2[N+](=O)[O-])cc1OC	FMDV inh 3.55µM
O=C(/C=C/c1ccco1)NC(=S)Nc1ccccn1	Sm TGR inh 8.91µM
COc1ccc(CN(C)CC(=O)Nc2ccccc2C(F)(F)F)cc1	none
c1cn(-c2ncnc3ccc(-c4ccoc4)cc23)cn1	FMDV inh 28.2µM (no result: RE007 growth inh, TbPYK inhibitor, Sm TGR inh)
Cc1cc2nc3s/c(=C/c4ccc(-c5ccccc5C(=O)O)o4)c(=O)n3c2cc1C	Sm TGR inh 3.5µM (no result: RE007 growth inh)
CCOc1cccc(=NC2CCCCC2)c2c(C)n(C)c(C)c12	FMDV inh 11.2µM
O=C(c1ccccc1-n1cccn1)N1CCOc2c(cc(-c3ncc(C(F)(F)F)cc3Cl)cc2OCC2CCCO2)C1 (centres undefined)	none (no result: RE007 growth inh, TbPYK inhibitor, Sm TGR inh)
O=c1[nH]c(=O)n(Cc2ccco2)c(O)c1C=NCc1ccco1	TbPYK inhibitor inconclusive, Sm TGR inh 25µM (no result: FMDV inh)
O=C1/C(=C\c2ccco2)CCC/C1=C\c1ccco1	Sm TGR inh 1.4µM
CC(C)c1nc(N2CCN(C(=O)c3ccco3)CC2)c(C#N)c2c1COC(C)(C)C2	none
CCOC(=O)N1CCN(Cc2cc(Cl)c3cccnc3c2O)CC1	RE007 growth inh inconclusive, Sm TGR inh 31.6µM
COc1cc2c(cc1OC)C(c1ccc(F)cc1)N(c1ccccc1)C(=O)C2 (centres undefined)	none (no result: RE007 growth inh)
O=C(O)c1ccc2c(c1)C(=O)N([C@H](Cc1c[nH]c3ccccc13)C(=O)O)C2=O	none (no result: FMDV inh, RE007 growth inh, TbPYK inhibitor)
COc1cc2cnc(-c3ccccc3)c(-c3cc(OC)c(OC)c(OC)c3)c2cc1OC	Sm TGR inh 3.2µM
O=S(=O)(Nc1ccc(S(=O)(=O)N2CCCCC2)cc1)c1ccc(Br)s1	Sm TGR inh 6.31µM
Cn1c(C(=O)N2CCN(C(=O)c3ccco3)CC2)cc2c(=O)n3ccccc3nc21	Sm TGR inh 45µM

Screening results: PubChem BioAssay, National Center for Advancing Translational Sciences (NCATS)
